# Biological target: Glycogen synthase kinase-3 beta (Homo sapiens) (UniProt P49841)
# Conditions: Compound concentration 20.0 uM
# Glycogen synthase kinase-3 beta (Homo sapiens), sequence (P49841 whole entry, looked up): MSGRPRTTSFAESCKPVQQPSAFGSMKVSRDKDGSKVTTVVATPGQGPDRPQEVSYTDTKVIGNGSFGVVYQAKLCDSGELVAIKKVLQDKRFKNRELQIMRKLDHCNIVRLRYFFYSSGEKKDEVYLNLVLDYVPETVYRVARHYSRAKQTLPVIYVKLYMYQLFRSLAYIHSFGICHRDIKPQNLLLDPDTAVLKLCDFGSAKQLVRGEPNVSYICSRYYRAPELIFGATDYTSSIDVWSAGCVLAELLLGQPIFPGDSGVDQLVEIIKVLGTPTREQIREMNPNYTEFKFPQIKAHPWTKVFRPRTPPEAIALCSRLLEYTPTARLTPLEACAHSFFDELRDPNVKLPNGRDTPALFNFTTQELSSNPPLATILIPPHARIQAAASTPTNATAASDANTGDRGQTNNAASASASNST
row,Compound,ΔTm
1,COc1cc(C)[nH]c(=O)c1CNC(=O)c1c(C)n([C@H](C)C2CCN(CC(F)(F)F)CC2)c2ccccc12,-0.64 °C
2,Fc1ccc(C(OCCN2CCN(CCCc3ccccc3)CC2)c2ccc(F)cc2)cc1,-0.66 °C
3,C[C@]12O[C@H](C[C@]1(O)CO)n1c3ccccc3c3c4c(c5c6ccccc6n2c5c31)CNC4=O,4.78 °C
4,O=[N+]([O-])c1cc(O)c(O)c([N+](=O)[O-])c1,-0.11 °C
5,CNC(=O)c1cc(C(=O)NC2CC2)cn(Cc2ccccc2)c1=O,-0.62 °C
6,N#Cc1ccc([C@H]2CCCC[C@H]2O)cc1C(F)(F)F,-0.43 °C
7,O=C1C(P(=O)(O)O)CC(O)N1O (stereo not given),-0.77 °C
8,CCS(=O)(=O)N1CCC([C@@H](C)n2c(C)c(C(=O)NCc3c(OC)cc(C)[nH]c3=O)c3ccccc32)CC1,-0.39 °C
9,COc1cc(C)[nH]c(=O)c1CNC(=O)c1c(C)n([C@H](C)C2CCOCC2)c2ccccc12,-0.59 °C
10,O=C1C(P(=O)(O)O)CCCN1O (stereo not given),-1.56 °C
11,O=C(N1CCCC[C@@H]1Cc1ccccc1)n1cc(-c2ccc(-c3ccccc3)cc2)nn1,-0.59 °C
12,N#Cc1ccc(N2N=C3c4ccc(C(=O)O)cc4CC[C@@H]3[C@@H]2C2CCCC2)cc1Cl,0 °C
13,Cc1sc2c(c1C)C(c1ccc(Cl)cc1)=N[C@@H](CC(=O)OC(C)(C)C)c1nnc(C)n1-2,-0.11 °C
14,C=CCO/N=C1\c2ccccc2-c2nc(C#N)c(C#N)nc21,0.17 °C
15,Nc1cccc(CNC(=O)c2ccc(Oc3ccc(OCc4cccc(F)c4)cc3)nc2)c1,1.13 °C
16,CC(=O)Nc1ccc(OC[C@](C)(O)C(=O)Nc2ccc([N+](=O)[O-])c(C(F)(F)F)c2)cc1,0.71 °C
17,C=Cc1cc(C(=O)Nc2ccc(C(=N)N)cc2)c(-c2ccc(C(=O)NCC3CC3)nc2C(=O)O)cc1OC,-0.41 °C
18,N[C@H]1CC[C@H](N[C@@H]2C[C@H]2c2ccccc2)CC1,-0.74 °C
19,Cc1ccc(N2C(=O)/C(=C/C=C/c3ccco3)C(=O)NC2=S)cc1Cl,-1.52 °C
20,COc1cn(-c2ccc(-n3cccn3)cc2F)nc(-c2ccnn2-c2ccccc2)c1=O,0.96 °C
21,CCOC(=O)c1ccc(-c2ccc(OC(=O)N(C)Cc3cccc(-c4ccncc4)c3)cc2)cc1,-4.12 °C

# Biological target: Mitogen-activated protein kinase 1 (Homo sapiens) (UniProt P28482)
# Sequence (P28482 whole entry): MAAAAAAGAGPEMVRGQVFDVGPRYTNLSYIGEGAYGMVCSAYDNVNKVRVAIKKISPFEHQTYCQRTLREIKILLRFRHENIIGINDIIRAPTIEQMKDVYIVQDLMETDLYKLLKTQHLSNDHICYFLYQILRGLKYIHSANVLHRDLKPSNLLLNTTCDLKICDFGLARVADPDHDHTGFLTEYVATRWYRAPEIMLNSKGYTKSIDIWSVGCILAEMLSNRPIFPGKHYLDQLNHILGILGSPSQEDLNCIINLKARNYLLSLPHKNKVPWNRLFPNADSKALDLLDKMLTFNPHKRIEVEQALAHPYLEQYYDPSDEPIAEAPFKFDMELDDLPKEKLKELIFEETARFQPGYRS
# Conditions: Compound concentration 20.0 uM
row,Compound,ΔTm
1,COc1cc(C)[nH]c(=O)c1CNC(=O)c1c(C)n([C@H](C)C2CCN(CC(F)(F)F)CC2)c2ccccc12,-0.27 °C
2,Fc1ccc(C(OCCN2CCN(CCCc3ccccc3)CC2)c2ccc(F)cc2)cc1,0.05 °C
3,C[C@]12O[C@H](C[C@]1(O)CO)n1c3ccccc3c3c4c(c5c6ccccc6n2c5c31)CNC4=O,0.35 °C
4,O=[N+]([O-])c1cc(O)c(O)c([N+](=O)[O-])c1,0.24 °C
5,CNC(=O)c1cc(C(=O)NC2CC2)cn(Cc2ccccc2)c1=O,0.15 °C
6,N#Cc1ccc([C@H]2CCCC[C@H]2O)cc1C(F)(F)F,-0.24 °C
7,O=C1C(P(=O)(O)O)CC(O)N1O (stereo not given),0.16 °C
8,CCS(=O)(=O)N1CCC([C@@H](C)n2c(C)c(C(=O)NCc3c(OC)cc(C)[nH]c3=O)c3ccccc32)CC1,-0.34 °C
9,COc1cc(C)[nH]c(=O)c1CNC(=O)c1c(C)n([C@H](C)C2CCOCC2)c2ccccc12,-0.18 °C
10,CC(C)n1nc(-c2cc3cc(O)ccc3[nH]2)c2c(N)ncnc21,0.14 °C
11,O=C1C(P(=O)(O)O)CCCN1O (stereo not given),0.01 °C
12,O=C(N1CCCC[C@@H]1Cc1ccccc1)n1cc(-c2ccc(-c3ccccc3)cc2)nn1,-0.45 °C
13,N#Cc1ccc(N2N=C3c4ccc(C(=O)O)cc4CC[C@@H]3[C@@H]2C2CCCC2)cc1Cl,-9.49 °C
14,Cc1sc2c(c1C)C(c1ccc(Cl)cc1)=N[C@@H](CC(=O)OC(C)(C)C)c1nnc(C)n1-2,-0.24 °C
15,C=CCO/N=C1\c2ccccc2-c2nc(C#N)c(C#N)nc21,-0.02 °C
16,Nc1cccc(CNC(=O)c2ccc(Oc3ccc(OCc4cccc(F)c4)cc3)nc2)c1,-0.86 °C
17,CC(=O)Nc1ccc(OC[C@](C)(O)C(=O)Nc2ccc([N+](=O)[O-])c(C(F)(F)F)c2)cc1,-0.26 °C
18,C=Cc1cc(C(=O)Nc2ccc(C(=N)N)cc2)c(-c2ccc(C(=O)NCC3CC3)nc2C(=O)O)cc1OC,0.21 °C
19,N[C@H]1CC[C@H](N[C@@H]2C[C@H]2c2ccccc2)CC1,0 °C
20,Cc1ccc(N2C(=O)/C(=C/C=C/c3ccco3)C(=O)NC2=S)cc1Cl,-1.33 °C
21,COc1cn(-c2ccc(-n3cccn3)cc2F)nc(-c2ccnn2-c2ccccc2)c1=O,0.22 °C
22,CCOC(=O)c1ccc(-c2ccc(OC(=O)N(C)Cc3cccc(-c4ccncc4)c3)cc2)cc1,0.21 °C

# Biological target: T1, Aurora kinase A (Homo sapiens) (UniProt O14965)
# T1 sequence (whole entry): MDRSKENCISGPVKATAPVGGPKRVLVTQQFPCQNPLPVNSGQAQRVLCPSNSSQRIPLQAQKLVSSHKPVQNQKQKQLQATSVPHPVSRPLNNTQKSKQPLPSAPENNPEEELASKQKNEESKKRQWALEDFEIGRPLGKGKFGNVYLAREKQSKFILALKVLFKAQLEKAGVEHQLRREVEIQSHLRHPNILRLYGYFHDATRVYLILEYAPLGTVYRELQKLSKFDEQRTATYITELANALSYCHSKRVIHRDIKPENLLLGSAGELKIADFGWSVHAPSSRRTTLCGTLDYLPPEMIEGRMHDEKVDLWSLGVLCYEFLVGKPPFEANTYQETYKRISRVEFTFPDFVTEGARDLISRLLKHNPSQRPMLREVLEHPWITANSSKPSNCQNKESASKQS
# Conditions: Compound concentration 20.0 uM
row,Compound,ΔTm
1,COc1cc(C)[nH]c(=O)c1CNC(=O)c1c(C)n([C@H](C)C2CCN(CC(F)(F)F)CC2)c2ccccc12,0.25 °C
2,Fc1ccc(C(OCCN2CCN(CCCc3ccccc3)CC2)c2ccc(F)cc2)cc1,-2.65 °C
3,C[C@]12O[C@H](C[C@]1(O)CO)n1c3ccccc3c3c4c(c5c6ccccc6n2c5c31)CNC4=O,8.79 °C
4,O=[N+]([O-])c1cc(O)c(O)c([N+](=O)[O-])c1,0.17 °C
5,CNC(=O)c1cc(C(=O)NC2CC2)cn(Cc2ccccc2)c1=O,-2.45 °C
6,N#Cc1ccc([C@H]2CCCC[C@H]2O)cc1C(F)(F)F,-1.09 °C
7,O=C1C(P(=O)(O)O)CC(O)N1O (stereo not given),-2.18 °C
8,CCS(=O)(=O)N1CCC([C@@H](C)n2c(C)c(C(=O)NCc3c(OC)cc(C)[nH]c3=O)c3ccccc32)CC1,-0.26 °C
9,COc1cc(C)[nH]c(=O)c1CNC(=O)c1c(C)n([C@H](C)C2CCOCC2)c2ccccc12,-0.23 °C
10,CC(C)n1nc(-c2cc3cc(O)ccc3[nH]2)c2c(N)ncnc21,3.86 °C
11,O=C1C(P(=O)(O)O)CCCN1O (stereo not given),-2.37 °C
12,O=C(N1CCCC[C@@H]1Cc1ccccc1)n1cc(-c2ccc(-c3ccccc3)cc2)nn1,-2.78 °C
13,N#Cc1ccc(N2N=C3c4ccc(C(=O)O)cc4CC[C@@H]3[C@@H]2C2CCCC2)cc1Cl,0.42 °C
14,Cc1sc2c(c1C)C(c1ccc(Cl)cc1)=N[C@@H](CC(=O)OC(C)(C)C)c1nnc(C)n1-2,-0.4 °C
15,C=CCO/N=C1\c2ccccc2-c2nc(C#N)c(C#N)nc21,-2.47 °C
16,Nc1cccc(CNC(=O)c2ccc(Oc3ccc(OCc4cccc(F)c4)cc3)nc2)c1,-1.57 °C
17,CC(=O)Nc1ccc(OC[C@](C)(O)C(=O)Nc2ccc([N+](=O)[O-])c(C(F)(F)F)c2)cc1,-0.03 °C
18,C=Cc1cc(C(=O)Nc2ccc(C(=N)N)cc2)c(-c2ccc(C(=O)NCC3CC3)nc2C(=O)O)cc1OC,-1.17 °C
19,N[C@H]1CC[C@H](N[C@@H]2C[C@H]2c2ccccc2)CC1,-1.42 °C
20,Cc1ccc(N2C(=O)/C(=C/C=C/c3ccco3)C(=O)NC2=S)cc1Cl,-0.68 °C
21,COc1cn(-c2ccc(-n3cccn3)cc2F)nc(-c2ccnn2-c2ccccc2)c1=O,-1.86 °C
22,CCOC(=O)c1ccc(-c2ccc(OC(=O)N(C)Cc3cccc(-c4ccncc4)c3)cc2)cc1,-1.65 °C
